# High-throughput results as filed in PubChem BioAssay.
# In the library only some 5.9% were active in any assay of this set; here they are far more common.
# VP16 counter: Gal4-VP16 reporter inhibition counter-screen; Drosophila S2 Gal4-VP16 UAS-luciferase, luminescence, 20 h; Potency, µM (top dose mostly 53.6 µM), for inactives: top-dose activity, negative = inhibition, usual class: inhibitors; 310,000 tested, 3.5% active;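 note: Gal4-VP16 expression switched on by copper sulfate through the metallothionein promoter; potency is the fitted concentration of half-maximal effect; nearly all actives have a fitted effect of over 50% in size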
# GALK inh: blocks human galactokinase activity; Purified GALK, Kinase-Glo residual ATP luminescence; Potency, µM (top dose mostly 57.5 µM), for inactives: at the highest dose activity change, negative = inhibition, most hits filed as inhibitors; AID 1868; 270,000 tested, 0.007% active; note: potency is the fitted concentration of half-maximal effect
# Target sequence (P51570 whole entry, looked up): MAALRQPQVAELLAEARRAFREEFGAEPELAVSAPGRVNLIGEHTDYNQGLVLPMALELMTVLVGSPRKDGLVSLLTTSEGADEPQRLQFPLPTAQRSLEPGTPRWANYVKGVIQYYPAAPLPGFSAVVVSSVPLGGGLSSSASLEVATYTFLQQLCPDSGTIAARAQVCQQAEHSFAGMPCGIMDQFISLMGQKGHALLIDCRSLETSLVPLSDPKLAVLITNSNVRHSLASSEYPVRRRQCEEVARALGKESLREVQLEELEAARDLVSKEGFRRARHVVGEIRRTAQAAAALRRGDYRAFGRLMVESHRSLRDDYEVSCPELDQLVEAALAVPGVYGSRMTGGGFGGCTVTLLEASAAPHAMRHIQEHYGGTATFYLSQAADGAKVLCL
#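 GALK at 5 nM final was combined with compound, 35 uM ATP and 100 uM galactose in HEPES pH8.0 with MgCl2 and DTT. The reaction ran one hour at room temperature before luminescent ATP detection.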
# rTrxR1 inhibitor: blocks rat thioredoxin reductase 1. AID 588453. O89049. recombinant rTrxR1, NADPH fluorescence consumption, selenite substrate. Potency, µM (titrated, usually from 114 µM), for inactives: top-dose activity change, negative = inhibition, actives largely listed as inhibitors. 390,000 tested, 1% active; note: potency is the fitted concentration of half-maximal effect; nearly all actives have a fitted effect of over 65% in size
#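 Rat TrxR1 (90 nM in the dispensed reagent) was pre-reduced with 400 uM NADPH for 5 min at room temperature, then incubated with compound for 15 min. After 400 uM selenite was added, NADPH fluorescence (Ex 340/Em 450 nm) was followed for 8 min.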
# TrxR1 substrate: substrates of rat thioredoxin reductase 1. Potency, µM (titrated, usually from 114 µM), without a hit: at the top dose activity change, negative = substrate turnover. O89049. 390,000 tested, 0.01% active. purified TrxR1 substrate turnover, NADPH consumption readout; note: potency is the fitted concentration of half-maximal effect; nearly all actives have a fitted effect of over 50% in size
#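 Rat TrxR1, dispensed at 90 nM, was prereduced with 400 uM NADPH (final) for 5 min at ~22 deg C, then incubated with compound 15 min before 400 uM selenite. A first-read NADPH fluorescence drop versus no-compound background flagged substrates.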
# FBPA coupling cs: coupling enzyme interference in Giardia aldolase counter-screen; coupling enzyme system counterscreen, AmpLite Red fluorescence; AID 2472; activity change, negative = inhibition, % at 58.2 µM, hits read low; 290,000 tested, 0.67% active; in the data active = activity change below about -30%
#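 Activity here indicates interference with the coupling reaction, not aldolase inhibition. Compounds at 57.5 uM final met coupling enzymes for 10 min at RT; substrate and AmpLite Red detection followed, with a 525/598 nm fluorescence read after 20 min.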
# RORg inh: blocks mouse ROR gamma transcriptional activity | 310,000 tested, 5.4% active | Potency, µM (series often up to 53.6 µM), for the others: at the highest dose activity change, negative = inhibition, most hits filed as inhibitors | AID 2551 | Drosophila S2 Gal4-RORgamma UAS-luciferase reporter, 20 h; note: potency is the fitted concentration of half-maximal effect; nearly all actives have a fitted effect of over 60% in size
#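 Schneider cells (Drosophila), stable Gal4 DBD–ROR gamma + UAS-luc; 1 hr cmpd preincubation; Cu2+ induction 700 uM final; 20 hr ambient; luminescence.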
# An asterisk follows results filed as active; ? = inconclusive; / = not tested or not shown; ! = a repeat was not active; [ ] = remark or other dose. Unless noted, calls come from the whole dose curve; as a rule, active = well fitted curve in the direction sought with a large enough effect; inconclusive = small, poorly fitted or top-dose-only effect, or another doubt; inactive = no such curve, though single readings can be large; an effect the other way counts as inactive or inconclusive. % is set by controls: 0 for no effect and ±100 for the full control effect.
SMILES,VP16 counter,GALK inh,rTrxR1 inhibitor,TrxR1 substrate,FBPA coupling cs,RORg inh
CCCCCCCCc1ccc(O)cc1,-15%,/,16%,-1%,/,0%
COC(=O)NC/C=C\c1nc(CC/C=C\C(=O)O[C@H]2C[C@H]3CC(=O)O[C@@H](/C=C\CC(C)C)C[C@@H]4CC[C@H](C)[C@H](C[C@@H](OC)C[C@H](C2)O3)O4)co1,?,/,/,/,-5,0.0056µM*
O=c1[nH]c(=O)n(-c2ccc(Br)cc2)c(O)c1C=NC(CO)(CO)CO,-14%,0%,21%,6%,1,0%
Cn1c(O)c(C=NCCN2CCOCC2)c(=O)[nH]c1=S,-6%,7%,-20%,-13%,2,15%
Cc1ccccc1-n1c(/C=C/c2ccc(N(C)C)cc2)nc2ccccc2c1=O,/,/,9%,-10%,/,/
Cc1cc(NC(=O)CCl)no1,?,6%,?,4%,1,2.5µM*
CCCCn1c(O)c(/C(CC)=N/N2CCCCC2c2cccnc2)c(=O)[nH]c1=S (configuration not stated),?,-3%,24%[57.1 µM],10%[57.1 µM],1,?
CCCCCCn1c(O)c(C=NCCN2CCOCC2)c(=O)[nH]c1=O,0%,/,15%,0%,2,26%
Cc1nn(C(C)(C)C)c(C)c1/C=N/OC(=O)Nc1ccc(Cl)c(Cl)c1,1µM*,-4%,11%,2%,-2,0.22µM*
O=C(Oc1ccccc1)N1CCC2(CCCN(C(c3ccccc3)c3ccccc3)C2)CC1,-11%,/,/,/,0,?
Cc1ccc2c(c1)[C@@H]1CN(C)CC[C@@H]1N2C(=O)Nc1cccc(C(F)(F)F)c1,8%,0%,-22%,-6%,-1,-29%
CC/C(=N\NC(=S)Nc1ccccc1)c1c(O)[nH]c(=O)[nH]c1=O,?,5%,5%,3%,-1,5.6µM*
CCOC(=O)CCCc1cc[c]([Sb](=[O])([OH])[OH])cc1,/,/,1.1µM*,-6%,/,/
O=C1NC(=S)N(C2CC2)C(=O)/C1=C/c1ccc2c(c1)CCN2CCCCl,-1%,0%,7.9µM*,-10%,-15,-8%
OC(c1cccc(Cl)c1)(c1cccc(Cl)c1)C1CN2CCC1CC2 (configuration not stated),11µM*,5%,25%[57.1 µM],-9%[57.1 µM],-2,6.3µM*
C[C@]12CCC(=O)C=C1CCC1C2CC[C@@]2(C)C1CC[C@]2(C)O (some centres not stated),/,/,5%[57.1 µM],8%[57.1 µM],/,/
Cc1nc2c(=O)n(C)c(=O)nc-2n(C)n1,3.5µM*,?,50µM*,35µM*,-2,?
C[n+]1c2cc(N)ccc2cc2ccc(N)cc21,7.1µM*,/,-6%,-11%,-16,?
CCC(=NCCC(c1ccccc1)c1ccccc1)c1c(O)n(C)c(=O)n(C)c1=O,2%,0%,5%,-8%,1,15%
O=C1NC(=O)N(Cc2ccccc2)C(=O)/C1=C/c1cnc(-c2ccccc2)nc1,-1%,-5%,6.3µM*,-2%[57.1 µM],0,1%
O=C1NC(=O)N(c2ccccc2F)C(=O)/C1=C/c1ccc(Oc2ccc([N+](=O)[O-])cn2)cc1,-12%[10 µM],3%,3.5µM*,4%,4,3%
COc1ccc(C(=O)N2CCOCC2)cc1S(=O)(=O)N1CCC(C)CC1,-4%,3%,16%[57.1 µM],-6%,-1,-15%
O=C(O)c1cc([N+](=O)[O-])cc([N+](=O)[O-])c1O,1%,/,/,/,1,-7%
O=C(C1CCN(S(=O)(=O)c2ccccc2)CC1)N1CCC2(CC1)OCCO2,-6%,0%,10%[57.1 µM],12%[57.1 µM],3,-21%
CC(C)CCON=O,3%,/,/,/,/,-12%
SMILES,VP16 counter,GALK inh,rTrxR1 inhibitor,TrxR1 substrate,FBPA coupling cs,RORg inh
CC/C(CC(c1ccccc1)c1c(O)c2ccccc2oc1=O)=N\NC(N)=S (configuration not stated),?,1%,5%,8%,8,10µM*
Clc1ccc(-c2nc3ccc(Cl)cn3c2CN2CCCCC2)cc1,-23%,8%,-4%,-8%,-9,5µM*
O=C(Oc1cccc2cccnc12)c1ccccc1,?,/,/,/,3,1.4µM*
Cc1cc(S(=O)(=O)NC(C)C)ccc1OCC(=O)N1CCN(Cc2ccc3c(c2)OCO3)CC1,7.9µM*,1%,23%,10%,6,-29%
C/C(=N\NC(=O)c1ccccc1O)c1c(O)n(Cc2ccccc2)c(=O)[nH]c1=O,-16%,3%,-24%,-15%,13,16µM*
CC1(O)C[C@]2(C)N(O)C3CCCC[C@@H]3N2O1 (some centres not stated),-3%,1%,-19%,9%,-1,27%
C/C=C1\C[C@H](C)[C@@](O)(CO)C(=O)OCC2=CCN3CC[C@@H](OC1=O)[C@@H]23,0%[17 µM],/,/,/,0,-1%[16.9 µM]
Cc1onc(-c2c(Cl)cccc2Cl)c1C(=O)Nc1ccc2c(C(F)(F)F)cc(=O)oc2c1,0%,0%,55%,109%,8,-4%
CO[C@H]1[C@@H](O)CC(OC2[C@@H](O)CC(OC3[C@@H](O)C[C@H](OC4CC[C@@]5(C)C(CCC6C5CC(O)[C@]5(C)[C@H](C7=CC(=O)OC7)CCC65O)C4)O[C@@H]3C)O[C@@H]2C)O[C@@H]1C (some centres not stated),-2%,/,/,/,/,2.5µM*
C/C(=C\c1ccc(N(C)C)cc1)[N+](=O)[O-],22µM*,1%,?,-7%,1,7.1µM*
C/C(=N\NC(=O)c1ccccc1O)c1c(O)n(C2CCCCC2)c(=O)[nH]c1=O,11µM*,-15%,18%,-2%,/,5µM*
